# Experimental data: PubChem BioAssay (NCATS)
# Results filed as inconclusive are left out. The source made the active and inactive calls. Calls follow the shape of the dose curve; as a rule, active = well fitted cell-killing curve with a large enough effect; inconclusive = small, poorly fitted or top-dose-only effect; inactive = flat fitted curve, though single readings scatter.
# Assay: Cell Viability - LYMP2-026 (AID 989);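 also: cells exposed to compound for 24 h at 37 °C; nearly all actives have a fitted effect of over 50% in size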
# Settings: LYMP2-026 lymphoblastoid cell viability, qHTS; series mostly up to 92.2 µM
# From the text: NIH Chemical Genomics Center [NCGC]
# NIH Molecular Libraries Screening Centers Network [MLSCN]
# National Institutes of Environmental Health Sciences [NIEHS]
# National Toxicology Program [NTP]
# We have developed a 1536-well cell-based assay for quantitative high throughput screening (qHTS) against a number of cell lines to determine in vitro cytotoxicity of small molecules. This particular assay uses a human lymphoblastoid cell line (LYMP2-026) purchased from Coriell Institute for Medical Research.
# NCGC Assay Protocol Summary:
# The CellTiter-Glo luminescent cell viability assay (Promega) is a homogeneous method to measure the number of viable cells in culture. The end point readout of this assay is based on quantitation of intracellular ATP, an indicator of metabolic activity, using the luciferase reaction. Luciferase catalyzes the oxidation of beetle Luciferin to oxyluciferin and light in the presence of ATP. The luminescent signal is proportional to amount of ATP present.
# Using the CellTiter-Glo luminescent cell viability assay, the amount of cellular ATP was measured in the lymphoblastoid cell line with complete culture medium following compound treatment for 24 hours. The assay was performed in opaque white Kalypsys 1536-well plates. In the screen, tetraoctylammonium bromide was used as positive control. Library compounds were measured for their ability to cause acute toxicity in the cell line, as reflected by a decrease in intracellular ATP levels, in a concentration-dependent manner. […] AC50 values were determined from concentration-response data modeled with the standard Hill equation.
# qHTS protocol for CellTiter Glo lymphoblastoid cellular assay
# [Step] [Parameter] [Value] [Description]
# 1. Reagent; 5 uL; 2500 lymphoblastoid cells/well
# 2. Time; 5 hr; 37 C incubation
# 4. Controls; 23 nL; Tetraoctylammonium bromide 6.4pM to 92 uM
# 5. Time; 24 hr; 37 C incubation
# 6. Reagent; 5 uL; CellTiter Glo reagent
# 7. Time; 30 min; Room Temperature
# 8. Detection; Luminescence; Viewlux plate reader
# Keywords: cell viability, cytotoxicity, lymphoblastoid cell line, luminescence, NTPHTS, NTPHTS_NCGC, NIEHS, DSSTox, MLSMR, MLSCN, NIH Roadmap, qHTS, NCGC
row,Structure (SMILES),outcome
1,Cc1cccc([N+](=O)[O-])c1C(=O)O,inactive
2,CCOc1ccc(NC(C)=O)cc1N,inactive
3,OC/C(Br)=C(\Br)CO,inactive
4,C1CCC2OC2C1 (stereo not given),inactive
5,O=C1C=CCCC1,inactive
6,NC(N)=S,inactive
7,O=[N+]([O-])c1cccc(Cl)c1,inactive
8,NC=O,inactive
9,CCC(C)O (stereo not given),inactive
10,Nc1ccc([N+](=O)[O-])c(N)c1,inactive
11,N#CC1(O)CCCCC1,inactive
12,Nc1cccc(N)c1,inactive
13,Nc1ccccc1S(=O)(=O)O,inactive
14,C(=C/c1ccccc1)/c1ccccc1,inactive
15,CC/C=C/C#N,inactive
16,NC(=S)NNC(N)=S,inactive
17,CN(C)CCCNCCCN,inactive
18,C=C(C)C1CC=C(C)C(OC(C)=O)C1 (stereo not given),inactive
19,C=CCCCCCC,inactive
20,C=CC(=O)NC(C)C,inactive

row,Structure (SMILES),outcome
1,CNc1ccc([N+](=O)[O-])cc1,inactive
2,O=C(Cl)c1ccccc1[N+](=O)[O-],inactive
3,COC(=O)c1ccccc1,inactive
4,CCOC(=O)OCC,inactive
5,COC(=O)CCC(=O)OC,inactive
6,C=CCCCC,inactive
7,CC(C)c1ccccc1,inactive
8,O=C(O)c1ccccc1Cl,inactive
9,Cc1ccc2ncccc2c1,inactive
10,Nc1nc(-c2ccccc2)cs1,inactive
11,CC/C(C)=N/O,inactive
12,CCN(C(=O)N(CC)c1ccccc1)c1ccccc1,inactive
13,CCCCC(CC)CO (stereo not given),inactive
14,Oc1c(Cl)ccc(Cl)c1Cl,inactive
15,CC(C)Nc1ccccc1,inactive
16,CCCCCCCCCCCCOCC1CO1 (stereo not given),inactive
17,c1ccsc1,inactive
18,O=[N+]([O-])c1ccc2nc[nH]c2c1,inactive
19,Nc1ccccc1[N+](=O)[O-],inactive
20,Clc1ccccn1,inactive
